What all share (assay): NCI-60 one-dose screen, 48 h (100 = growth as untreated, 0 = no growth, -100 = all killed)
Conditions in all cases: 10 µM unless noted

For experiment [1], the system named is HCT-15 colon.
Experiment [2] relates to HT29 colon.
The test system of experiment [3] is SNB-75 CNS.
Experiment [4] has as its system SNB-19 CNS.
For experiment [5], the system named is U251 CNS.
The subject of experiment [6] is SK-MEL-5 melanoma.
For experiment [7], the system named is SK-MEL-28 melanoma.
The test system of experiment [8] is SK-MEL-2 melanoma.
Experiment [9] deals with EKVX NSCLC.
The subject of experiment [10] is SN12C renal.
The subject of experiment [11] is UO-31 renal.
Experiment [12] concerns TK-10 renal.
In experiment [13] the test system is ACHN renal.
The test system of experiment [14] is CAKI-1 renal.
The test system of experiment [15] is A498 renal.
The subject of experiment [16] is CCRF-CEM leukemia.
Experiment [17] concerns MOLT-4 leukemia.
The subject of experiment [18] is PC-3 prostate.
Experiment [19] relates to UACC-62 melanoma.
The test system of experiment [20] is LOX IMVI melanoma.

The panel holds about 83,000 compounds, 20% with a hit somewhere; the sample as a whole holds those more often.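 Negative percent growth values reflect cell death: -40 means 40% of the cells present at the start died, and -100 means all died.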 Values without a mark were called inactive. Calls of active or inactive are those of the source. How the source made its calls: active means growth percent below 10; inactive means the rest.

Drawing on PubChem BioAssay (NCI), this text covers growth for 8 compounds.

Take `Cc1nc2sc(C(=O)Nc3ccccc3)c(N)c2cc1C(=O)c1ccc(C(F)(F)F)cc1`: the growth in experiment [1] is 103%; in [2], 103%; in experiment [3], 17.4%; in [4], 96.3%; in [5], 102%; in experiment [6], 98.1%. The growth in experiment [7] was 99.7%; in experiment [8] it was 101%; in experiment [9], 79.3%; in experiment [10], 99.6%; in experiment [11], 90.7%; in experiment [12] it was 104%. Also, the growth in experiment [13] was 80%; in experiment [14], 83.6%; in experiment [15] it was 5.8% (active); in [16] it was 102%; in [17] it was 108%.
Take `C[C@H]1[C@H](C)CC[C@]2(CO)CC[C@]3(C)C(=CC[C@@H]4[C@@]5(C)CCCNC(C)(C)[C@@H]5CC[C@]43C)[C@H]12`: the growth is 6.84% (active) in [1]; -75.4% (active) in experiment [2]; 9.21% (active) in experiment [3]; -83.3% (active) in [5]; -43.2% (active) in experiment [18]; 22.5% in experiment [6]. The growth in [19] was -72.3% (active); in experiment [20], -94.9% (active); in [7] it was -84.9% (active); in [8], 13.1%; in experiment [9] it was 19.4%; in experiment [10] it was -1.54% (active). The growth in [11] is 12.5%; in [12], 23%; in experiment [13], -66.3% (active); in experiment [14], 16.4%; in experiment [16], -34.7% (active); in experiment [17] it was -45.6% (active).
For the compound `COc1cc(CCNc2nc3cc(N)cc(N)c3nc2-c2ccccc2)cc(OC)c1`, the growth in [1] was 69.7%; in experiment [2], 5.3% (active); in experiment [3], 39.9%; in experiment [5], -80.3% (active); in [6] it was -91.7% (active); in experiment [19] it was -22.3% (active). The growth in [20] is -79.7% (active); in experiment [7] it was -12.2% (active); in experiment [8], -3.81% (active); in experiment [9], 57.6%; in [10], -77.7% (active); in experiment [11], 39%. The growth in experiment [12] was 104%; in experiment [13], 52.3%; in experiment [14], 184%; in experiment [17], -66.5% (active).
Regarding `Cc1nc2sc(C(=O)Nc3cccc(Br)c3)c(N)c2cc1C(=O)c1ccc(C(F)(F)F)cc1`, the growth in [1] was 88.1%; in experiment [2], 90.3%; in [3], 55%; in [5], 58.7%; in experiment [18], 70.2%; in [6], 91%. For the same compound, the growth is 82.7% in experiment [19]; 73.3% in experiment [20]; 92.1% in experiment [7]; 104% in experiment [8]; 87.7% in experiment [9]; 71% in [10]. Besides, the growth in experiment [11] is 86.3%; in [12] it was 90.8%; in [13] it was 49.7%; in experiment [14] it was 79.8%; in [15], 109%; in [16], 82.1%. In addition, the growth in experiment [17] was 94.7%.
On to `CCCCCCCCCCN=C(N)N=C(N)N`, for which the growth in experiment [1] was 71.1%; in [2], 41.6%; in [3], 3.65% (active); in experiment [5] it was 34.8%; in experiment [18] it was 22.1%; in [6], 4.63% (active). Besides, the growth in experiment [19] is 37.2%; in [20], 47.3%; in experiment [7], 63.3%; in [8] it was 75.8%; in [9], 38.8%; in experiment [10], 9.21% (active). For the same compound, the growth in experiment [11] was 43.1%; in experiment [12] it was 40.8%; in experiment [13], 40.1%; in experiment [14], 43.4%; in experiment [15], 54.9%; in experiment [16], 35.7%. Also, the growth in [17] was 30.8%.
Consider `COc1ccc(/C(C)=N/NC(=O)CSc2nc3ccccc3c(=O)n2Cc2ccc(S(N)(=O)=O)cc2)c(OC)c1`, for which the growth in [1] was 96.2%; in [2], 111%; in experiment [3], 82.9%; in experiment [5] it was 103%; in experiment [6], 98%; in experiment [19], 96.9%. In addition, the growth in [20] was 94.2%; in experiment [7], 110%; in [8] it was 115%; in experiment [10], 100%; in experiment [11], 80%; in [12], 108%. Besides, the growth in [13] is 105%; in experiment [14], 89.9%; in [16], 104%; in experiment [17], 97.9%.
`C=C1C(=O)O[C@H]2[C@H]1CC/C(CNC(=O)/C=C/c1ccccc1F)=C\CC[C@@]1(C)O[C@@H]21`: the growth in experiment [1] was -63.4% (active); in experiment [2], -17.2% (active); in experiment [3], 94.1%; in experiment [5] it was 52.5%; in [18] it was 37.3%; in experiment [6] it was 66.1%. The growth in experiment [20] was -25% (active); in experiment [7] it was -33.9% (active); in experiment [8], 54.7%; in experiment [9], -18.9% (active); in experiment [10] it was 8.82% (active); in experiment [11], -95.9% (active). For the same compound, the growth in experiment [12] is -29% (active); in experiment [13], -65.6% (active); in experiment [14], -84.4% (active); in [16], -0.259% (active); in experiment [17], -12% (active).
For `CC(C)CN(C(=O)c1ccc(Cl)cc1)c1c(N)n(CC(C)C)c(=O)[nH]c1=O`, the growth in experiment [1] is 111%; in [2], 111%; in experiment [3] it was 88.4%; in experiment [5], 98.8%; in experiment [18] it was 89.8%; in [6], 37.6%. Also, the growth was 88.7% in experiment [19]; 102% in experiment [20]; 107% in experiment [7]; 96.4% in [8]; 106% in experiment [9]; 87.8% in experiment [10]. Also, the growth is 98.2% in experiment [11]; 125% in experiment [12]; 101% in experiment [13]; 50.2% in experiment [14]; 108% in [15]; 93.1% in experiment [16]. The growth in experiment [17] is 97.2%.
